Measured values reported in PubChem BioAssay (EPA / NIEHS).
Where “and” joins values, the source holds several entries; their conditions need not be identical. Equal entries are not always repeated. Inconclusive results are not listed. More than one record can exist for a structure, and the calls need not agree. Calls of active or inactive are those of the source. Rule for the calls, unless noted: active = hit-call score of the fitted dose curve at least 0.9, where 1 is the maximum; inactive = score below 0.9.

Legend:
[1] = CEETOX_H295R_MTT_cell_viability: Viability Assessment in the CeeTox HT-H295R MTT Assay (AID 2283718);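 for AC50: curve fitted both ways so AC50 may mark viability loss or gain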
How it was run: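 H295R cells prestimulated 48 h with 10 uM forskolin, then exposed 48 h to test chemical (0.1% DMSO final). Viability by MTT (0.5 mg/ml, 4 h, 37 C), absorbance 570/650 nm; percent change versus DMSO, bidirectional fit.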

[2] = Tanguay_ZF_120hpf_TR_legacy: (Legacy) Oregon State University Tanguay Lab 120 Hour Post-fertilization zebrafish Assay for Touch Response (AID 2283667; active = hit-call score of the fitted dose curve at least 0.9, where 1 is the maximum)
How it was run: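 Readout is presence or absence of touch response in 120 hpf zebrafish larvae, assessed by brightfield observation after continuous static exposure at 28C. Final vehicle was 0.64% (vol/vol) DMSO.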

[3] = CCTE_Padilla_ZF_144hpf_TERATOSCORE: (Legacy) CCTE's 144 Hour Post-fertilization zebrafish Assay Teratoscore, Padilla Lab (AID 2283679);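 for AC50: zebrafish embryos with chorions exposed by immersion from 6-8 hpf to 5 dpf with daily renewal; teratogenicity score from eye scoring of death hatching and malformations at 144 hpf; higher score means more developmental defects relative to DMSO baseline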
How it was run: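 Larvae scored by eye at 144 hpf for death, hatching and malformations after a day in clean Hanks'. Before that, daily-renewed exposure at 80 uM (0.4% DMSO, 26C) from roughly 6-8 hpf through 5 dpf, 4 embryos per chemical.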

[4] = Tanguay_ZF_120hpf_ActivityScore_legacy: (Legacy) Oregon State University Tanguay Lab 120 Hour Post-fertilization zebrafish Assay Score for Activity (AID 2283742; active = hit-call score of the fitted dose curve at least 0.9, where 1 is the maximum;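 for AC50: dechorionated Tropical 5D wild-type zebrafish embryos held singly per well; static exposure from 6 hpf until 120 hpf at 28 °C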)
How it was run: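 In this whole-embryo screen, dechorionated zebrafish were exposed from 6 hpf until 120 hpf at 28C under a 0.64% DMSO vehicle. Developmental malformations and death were recorded by brightfield microscopy as binary endpoints.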

[5] = STM_H9_OrnithineISnorm_perc: Stemina devTOX quickPredict H9 human embryonic stem cell (hESC)-based Assay for Ornithine (ORN) Metabolite Biomarker, Normalized (AID 2283712);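 note: ornithine released into spent medium during last day measured by mass spectrometry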
How it was run: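 Ornithine in spent medium from the last 24 h of a 72 h exposure, deproteinised and quantified by UPLC-HRMS against an isotope-labelled internal standard, expressed relative to 0.1% DMSO. Pluripotent H9 cells; compound refreshed every 24 h.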

[6] = STM_H9_CystineISnorm_perc: Stemina devTOX quickPredict H9 human embryonic stem cell (hESC)-based Assay for Cystine (CYSS) Metabolite Biomarker, Normalized (AID 2283713)
How it was run: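 Cystine in spent media from the last 24 h of a 72 h H9 hESC exposure (daily re-dosing), measured by UPLC-HRMS. Values normalized to isotopic internal standard, then to 0.1% DMSO; viability via CellTiter-Fluor.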

[7] = ArunA_CellTiter_hNC: Viability Assessment in the ArunA Biomedical's Oris Neural Crest (hNC) Cell Migration Assay (AID 2283752; active = hit-call score of the fitted dose curve at least 0.9, where 1 is the maximum)
How it was run: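 After a 72 h chemical exposure, viability of hNC cells is read with CellTiter Aqueous One and fitted as signal loss relative to DMSO. Cells were seeded at 60,000/well on Matrigel and cultured 16 h at 37 C beforehand.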

[8] = read-out: Cytochrome P450 (CYP24A1_1), CYP24A1 (gene 1591); test: LTEA_HepaRG_CYP24A1_1: Life Technologies and Expression Analysis (LTEA) Assay for Cytochrome P450 (CYP24A1_1) using HepaRG (AID 2283671); conditions: mRNA level, 48 h; actives raise or lower the signal
How it was run: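 Cultures of human HepaRG were treated in duplicate for 48 h (0.5% DMSO vehicle, highest dose 100 uM). CYP24A1 mRNA by qRT-PCR, normalized to ACTB, GAPDH, POLR2A.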

Question: For `CCOP(=S)(OCC)SCCS(=O)(=O)CC`, which outcome [1] is on record?
Answer: inactive

Question: What does the source list for `COc1cc(-c2ccc(N)c(OC)c2)ccc1N`?
Answer: outcome [2]: inactive; AC50 [3]: 52.6 µM (active) and 79.3 µM (active); outcome [1]: inactive; AC50 [4]: 3.57 µM (active); outcome [4]: inactive

Question: Which outcome [3] does the source give for `ClCC(Cl)CCl` here?
Answer: inactive

Question: And the outcome [5]?
Answer: inactive

Question: And the outcome [6]?
Answer: inactive

Question: What about the outcome [4] of the same compound?
Answer: inactive

Question: And the outcome [7]?
Answer: inactive

Question: Which outcome [1] does the source give for `C1CCC(NC2CCCCC2)CC1` here?
Answer: inactive

Question: Which results are given for `CCC(=O)C(CC(C)N(C)C)(c1ccccc1)c1ccccc1` (stereo unspecified)?
Answer: AC50 [2]: 39 µM (active); outcome [4]: inactive

Question: For `CC(C)OC(=O)Nc1ccccc1`, which AC50 [1] is on record?
Answer: 2.64 µM (active)

Question: With `CN(CCCC(=O)c1cccnc1)N=O` as the compound, how does the outcome [1] read?
Answer: inactive

Question: Which results are given for `CC(=O)[O][Hg][c]1ccccc1`?
Answer: outcome [2]: inactive; AC50 [3]: 0.066 µM (active); AC50 [5]: 0.476 µM (active); AC50 [6]: 0.287 µM (active); AC50 [4]: 0.111 µM (active)

Question: Which outcome [1] does the source give for `C[C@]12CC[C@H](O)CC1=CC[C@@H]1[C@@H]2CC[C@]2(C)C(=O)CC[C@@H]12` here?
Answer: inactive

Question: Which outcome [1] does the source give for `Nc1ccc(-c2ccc(N)c(Cl)c2)cc1Cl` here?
Answer: inactive

Question: Which results are given for `C=C(C)C(=O)[O][Sn]([CH2]CCC)([CH2]CCC)[CH2]CCC`?
Answer: outcome [2]: inactive; AC50 [3]: 0.0483 µM (active); AC50 [5]: 0.494 µM (active); AC50 [6]: 0.266 µM (active); AC50 [4]: 1.54 µM (active)

Question: What does the source list for `Cn1sc(Cl)cc1=O`?
Answer: AC50 [3]: 14.9 µM (active); outcome [1]: inactive; AC50 [4]: 39.8 µM (active)

Question: With `O=C(Cc1ccccc1)c1ccccc1` as the compound, how does the outcome [1] read?
Answer: inactive

Question: For `CCCCCCCCC(=O)NCc1ccc(O)c(OC)c1`, which outcome [1] is on record?
Answer: inactive

Question: Which outcome [4] does the source give for `CC(C)(OO)c1ccccc1` here?
Answer: inactive

Question: Which outcome [2] does the source give for `CN(C)N=O` here?
Answer: inactive

Question: And the outcome [3]?
Answer: inactive

Question: And the outcome [4]?
Answer: inactive

Question: With `C=CC(=O)N(C)C` as the compound, how does the outcome [1] read?
Answer: inactive

Question: With `CCN1CCC2(CC1)COc1cc3c(cc12)N(C(=O)c1ccc(-c2ccc(-c4nnc(C)o4)cc2C)cc1)CC3` as the compound, how does the outcome [2] read?
Answer: inactive

Question: And the AC50 [3]?
Answer: 54 µM (active)

Question: And the outcome [3]?
Answer: inactive

Question: What about the AC50 [5] of the same compound?
Answer: 8.53 µM (active)

Question: What about the AC50 [6] of the same compound?
Answer: 3.56 µM (active)

Question: And the outcome [4]?
Answer: inactive

Question: Which outcome [1] does the source give for `Oc1ccc(-c2ccccc2)cc1` here?
Answer: inactive

Question: What does the source list for `C=CC(=O)OCCCCCC(C)C`?
Answer: outcome [2]: inactive; outcome [4]: inactive

Question: With `C(=NC1CCCCC1)=NC1CCCCC1` as the compound, how does the outcome [1] read?
Answer: inactive

Question: Which outcome [2] does the source give for `ClC1(Cl)C2(Cl)C3(Cl)C4(Cl)C(Cl)(Cl)C5(Cl)C3(Cl)C1(Cl)C5(Cl)C24Cl` (stereo unspecified) here?
Answer: inactive

Question: And the outcome [8]?
Answer: inactive

Question: What about the outcome [5] of the same compound?
Answer: inactive

Question: What about the outcome [6] of the same compound?
Answer: inactive

Question: And the outcome [4]?
Answer: inactive

Question: For `c1cc[c]([Hg][c]2ccccc2)cc1`, which AC50 [1] is on record?
Answer: 24.7 µM (active)

Question: For `ClC(Cl)=C(Cl)C(Cl)=C(Cl)Cl`, which outcome [1] is on record?
Answer: inactive

Question: For `O=[N+]([O-])c1ccc(O)c([N+](=O)[O-])c1`, which AC50 [3] is on record?
Answer: 4.96 µM (active)

Question: And the outcome [5]?
Answer: inactive

Question: What about the AC50 [6] of the same compound?
Answer: 31.1 µM (active)

Question: And the AC50 [4]?
Answer: 29.6 µM (active)

Question: For `C[C@]12CCC(=O)C[C@@H]1CC[C@@H]1[C@@H]2CC[C@]2(C)[C@@H](O)CC[C@@H]12`, which outcome [2] is on record?
Answer: inactive

Question: And the AC50 [3]?
Answer: 11.6 µM (active)

Question: And the outcome [1]?
Answer: inactive

Question: What about the outcome [4] of the same compound?
Answer: inactive

Question: With `Fc1ccc(C2(Cn3cncn3)OC2c2ccccc2Cl)cc1` (stereo unspecified) as the compound, how does the outcome [1] read?
Answer: inactive

Question: Which results are given for `O=C1C2(Cl)C3(Cl)C4(Cl)C(Cl)(Cl)C5(Cl)C3(Cl)C1(Cl)C5(Cl)C24Cl` (stereo unspecified)?
Answer: AC50 [2]: 34.8 µM (active); AC50 [3]: 3.4 µM (active); AC50 [4]: 71 µM (active)

Question: For `O=c1[nH]c(=O)[nH]c(=O)[nH]1`, which outcome [2] is on record?
Answer: inactive

Question: What about the outcome [3] of the same compound?
Answer: inactive

Question: And the outcome [4]?
Answer: inactive

Question: For `C[C@@H]1C[C@@H]([C@H](O)CC2CC(=O)NC(=O)C2)C(=O)[C@@H](C)C1`, which AC50 [3] is on record?
Answer: 6 µM (active)

Question: What about the AC50 [5] of the same compound?
Answer: 4.59 µM (active)

Question: What about the AC50 [6] of the same compound?
Answer: 0.92 µM (active)

Question: And the outcome [1]?
Answer: inactive

Question: What about the AC50 [4] of the same compound?
Answer: 17.9 µM (active)

Question: Which AC50 [1] does the source give for `O=C(OC1CCCCC1)c1ccccc1C(=O)OC1CCCCC1` here?
Answer: 28.6 µM (active)
